# ± gives the standard deviation.
# How the values were obtained:
# Conditions in all cases: modulator concentration 10 µM
# [1] = test system: RAW-Dual (murine macrophage reporter line); assay: NF-kB reporter (SEAP) activity fold change vs agonist alone; higher = enhanced NF-kB activity
# Method in brief: (§1)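 Overnight stimulation with a PRR agonist followed pre-incubation for 1 hour at 37 °C with compound at 10 μM final. This was done in RAW-Dual murine macrophage reporter cells seeded at 50 000 per well in 384-well plates. NF-κB (SEAP, QUANTI-Blue absorbance at 620 nm) and IRF (Lucia luciferase, QUANTI-Luc luminescence) were read from the supernatant. Each reporter's fold change relative to the mean agonist-only control on the same plate was averaged over replicate plates.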
# [2] = test system: RAW-Dual (murine macrophage reporter line); assay: IRF reporter (Lucia luciferase) activity fold change vs agonist alone; higher = enhanced IRF activity
# Method in brief: as §1
# [3] = test system: RAW-Dual (murine macrophage reporter line); assay: viability score (confluency relative to resting cells, overnight) (fraction); higher = more viable, active = viable (0.7 or more)
# Method in brief: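 RAW-Dual macrophages in 384-well plates were incubated overnight with compound, final concentration 10 μM. Confluency images from IncuCyte were processed in IncuCyte software into two masks covering all imaged wells. The viability score is each well's confluency relative to resting cells, and a compound met the cutoff when both masks exceeded 70% of resting cells.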
# [4] = agonist: CpG ODN 1826 0.5 ug/mL
SMILES,"NF-kB reporter [1, 4]",NF-kB reporter ([1]; agonist: LPS 0.1 ug/mL),NF-kB reporter ([1]; agonist: MPLA […]),IRF reporter ([2]; agonist: 3'3'-cGAMP 10 ug/mL),IRF reporter ([2]; agonist: LPS 0.1 ug/mL),IRF reporter ([2]; agonist: MPLA […]),viability score [3]
Cc1c(C(=O)Nc2cccc3ccccc23)cccc1[N+](=O)[O-],0.854 ± 0.25,1.2 ± 0.12,1.04 ± 0.18,0.807 ± 0.034,1.22 ± 0.22,1.41 ± 0.42,0.633 (inactive)
O=C(Nc1cc(C(F)(F)F)cc(C(F)(F)F)c1)c1c(F)cccc1F,0.953 ± 0.099,1.07 ± 0.075,0.911 ± 0.069,0.987 ± 0.07,1.29 ± 0.14,1.07 ± 0.072,1.01 (active)
COCCn1c(C)cc(C(=O)CSc2ncnc3sc4c(c23)CCC4)c1C,0.991 ± 0.067,1.11 ± 0.12,1.02 ± 0.079,1.04 ± 0.036,1.43 ± 0.12,1.16 ± 0.12,0.994 (active)
[O-][n+]1cccc(CO)c1,1.58 ± 0.067,1.96 ± 0.16,3.03 ± 0.16,1.14 ± 0.054,1 ± 0.19,1.4 ± 0.42,0.987 (active)
Cc1c(Cl)cccc1Nc1ccccc1C(=O)O,1.16 ± 0.17,1.14 ± 0.3,0.887 ± 0.052,0.938 ± 0.043,1.34 ± 0.26,1.13 ± 0.28,1 (active)
CCCNCC(O)COc1ccccc1C(=O)CCc1ccccc1 (configuration not stated),0.639 ± 0.086,0.988 ± 0.098,1.21 ± 0.066,0.989 ± 0.07,0.948 ± 0.095,0.869 ± 0.16,0.826 (active)
Nc1ncnc2c1ncn2[C@@H]1O[C@H](COP(=O)(O)O)[C@@H](O)[C@H]1O [Prestw-356],1.37 ± 0.16,1.09 ± 0.11,1.23 ± 0.12,1.32 ± 0.069,1.21 ± 0.16,1.36 ± 0.28,1.03 (active)
O=C(C=Cc1cc([N+](=O)[O-])ccc1O)c1ccc(Cl)cc1,0.614 ± 0.052,0.81 ± 0.046,1.26 ± 0.21,0.496 ± 0.023,1.28 ± 0.074,1.25 ± 0.11,0.983 (active)
COC(C)(CNC(=O)c1cc2ccccc2[nH]1)c1ccccc1F (configuration not stated),0.825 ± 0.035,0.96 ± 0.081,1.06 ± 0.057,0.944 ± 0.063,1.01 ± 0.17,1.11 ± 0.22,0.94 (active)
CN(C)CCCN1c2ccccc2Sc2ccccc21.Cl,0.791 ± 0.075,0.956 ± 0.12,1.25 ± 0.054,0.719 ± 0.051,0.994 ± 0.07,0.798 ± 0.069,0.534 (inactive)
Cc1c(C(=O)OC(C)C)sc(NC(=O)C(F)(F)F)c1C(=O)OC(C)C,1.4 ± 0.08,1.01 ± 0.076,1.05 ± 0.032,0.781 ± 0.028,0.937 ± 0.067,1.19 ± 0.22,0.993 (active)
CCN(Cc1ccncc1)C(=O)C(CO)c1ccccc1 (configuration not stated),0.998 ± 0.087,0.997 ± 0.11,1.04 ± 0.071,0.972 ± 0.076,0.954 ± 0.058,0.932 ± 0.08,1 (active)
Cc1ccc(S(=O)(=O)n2cnc3ccccc32)cc1C,0.594 ± 0.066,1.11 ± 0.065,1.07 ± 0.064,1.12 ± 0.042,1.37 ± 0.12,1.06 ± 0.07,0.988 (active)
O=C(NCC1CCCO1)c1[nH]nnc1-c1ccc(F)cc1 (configuration not stated),1.15 ± 0.16,0.996 ± 0.075,1.01 ± 0.05,0.999 ± 0.038,1.03 ± 0.048,1.1 ± 0.12,1 (active)
CC(C)=CCC/C(C)=C/CC/C(C)=C/CSc1ccccc1C(=O)O,1.32 ± 0.071,0.929 ± 0.074,2.18 ± 0.19,0.18 ± 0.011,0.52 ± 0.084,0.721 ± 0.16,0.902 (active)
O=C(O)c1cc2nc(-c3ccc(Cl)c(Cl)c3)cc(C(F)(F)F)n2n1,0.958 ± 0.076,1.09 ± 0.06,0.973 ± 0.058,1.02 ± 0.031,1.66 ± 0.2,1.13 ± 0.11,1.01 (active)
CC1(C)Cc2cccc(OCC(=O)NCc3ccccn3)c2O1,0.948 ± 0.064,1 ± 0.1,0.986 ± 0.045,0.896 ± 0.034,1.02 ± 0.048,0.906 ± 0.087,0.996 (active)
CCCC1CCC(c2ccc(C(=O)NNC(=O)c3ccc(C4CCC(CCC)CC4)cc3)cc2)CC1 (configuration not stated),0.984 ± 0.059,1.01 ± 0.07,0.936 ± 0.059,0.898 ± 0.035,1.43 ± 0.11,1.13 ± 0.21,1.01 (active)
COC(=O)C1=C(C)N(c2ccc(F)cc2)C(=O)C1,1 ± 0.092,0.811 ± 0.08,0.813 ± 0.071,0.516 ± 0.025,0.865 ± 0.068,0.505 ± 0.065,1.01 (active)
CC(=NNC(=O)CSc1nc2ccccc2n1Cc1ccccc1)c1ccc(Br)cc1,0.996 ± 0.12,0.996 ± 0.1,1.04 ± 0.036,0.942 ± 0.042,0.946 ± 0.16,1.01 ± 0.29,0.996 (active)
CCOc1nc2cccc(C(=O)OC(C)OC(=O)OC3CCCCC3)c2n1Cc1ccc(-c2ccccc2-c2nnn[nH]2)cc1 (configuration not stated),0.672 ± 0.089,0.762 ± 0.062,0.976 ± 0.092,1.1 ± 0.051,1.31 ± 0.089,1.47 ± 0.13,1.02 (active)
COc1cc2nc(N3CCN(C(=O)C4CCCO4)CC3)nc(N)c2cc1OC.Cl (configuration not stated),0.503 ± 0.069,0.98 ± 0.24,0.904 ± 0.054,0.913 ± 0.055,1.34 ± 0.31,1.07 ± 0.14,0.988 (active)
NS(=O)(=O)c1ccc2c(c1)C1C=CCC1C(C(=O)O)N2 (configuration not stated),0.586 ± 0.049,0.992 ± 0.15,1.01 ± 0.075,0.8 ± 0.043,0.931 ± 0.055,1.01 ± 0.089,0.997 (active)
Cc1n[nH]c(C)c1CCC(=O)NC1CCC(F)(F)CC1,0.921 ± 0.068,1.04 ± 0.12,0.879 ± 0.048,0.955 ± 0.062,1.18 ± 0.094,1.03 ± 0.28,1.02 (active)
O=C1CNC(=O)N1CC(O)Cn1c2ccc(Br)cc2c2cc(Br)ccc21 (configuration not stated),0.998 ± 0.091,0.791 ± 0.068,0.908 ± 0.025,0.989 ± 0.22,0.928 ± 0.044,0.698 ± 0.079,0.926 (active)
O=C(CCC1CCCC1)Nc1cccc(Cl)c1,0.771 ± 0.061,0.906 ± 0.1,1.15 ± 0.1,0.943 ± 0.046,1.63 ± 0.11,1.87 ± 0.16,1 (active)
